PubChem BioAssay AID588342 (National Center for Advancing Translational Sciences (NCATS), 2011)
Screen size: about 360,000 compounds; about 25,000 (6.9%) were called active. Another 9% or so got no clear call; they are omitted. Calls come from the whole dose curve; as a rule, active = well fitted inhibition curve with a large enough effect; inconclusive = small, poorly fitted or top-dose-only effect; inactive = flat fitted curve, though single readings scatter. Many of the other results were omitted from the sample, so actives are more common in it than they were.

Each compound was assayed against Luciferin 4-monooxygenase (Photinus pyralis) (UniProt P08659) (assay: qHTS profiling assay for firefly luciferase inhibitor/activator using purifed enzyme and Km concentrations of substrates (counterscreen for miR-21 project)). Details: purified FLuc, luminescence inhibition; series mostly up to 57.5 µM; activity change, negative = inhibition: at the top concentration.
Procedure, shortened: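 Purified P. pyralis luciferase (10nM final) with 10uM D-luciferin and 10uM ATP (Km levels) in 50mM Tris acetate pH 7.5, 10mM Mg acetate, 0.01% Tween-20, 0.05% BSA; qHTS 6-point titration, ~60 µM downward; luminescence read.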
Note: nearly all actives have a fitted effect of over 55% in size.
Potency is the fitted concentration of half-maximal effect.
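Throughout, for activity change, negative = inhibition: plate controls were vehicle for no effect and reference inhibitor for full effect.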

Luciferin 4-monooxygenase (Photinus pyralis), sequence (P08659 whole entry, looked up): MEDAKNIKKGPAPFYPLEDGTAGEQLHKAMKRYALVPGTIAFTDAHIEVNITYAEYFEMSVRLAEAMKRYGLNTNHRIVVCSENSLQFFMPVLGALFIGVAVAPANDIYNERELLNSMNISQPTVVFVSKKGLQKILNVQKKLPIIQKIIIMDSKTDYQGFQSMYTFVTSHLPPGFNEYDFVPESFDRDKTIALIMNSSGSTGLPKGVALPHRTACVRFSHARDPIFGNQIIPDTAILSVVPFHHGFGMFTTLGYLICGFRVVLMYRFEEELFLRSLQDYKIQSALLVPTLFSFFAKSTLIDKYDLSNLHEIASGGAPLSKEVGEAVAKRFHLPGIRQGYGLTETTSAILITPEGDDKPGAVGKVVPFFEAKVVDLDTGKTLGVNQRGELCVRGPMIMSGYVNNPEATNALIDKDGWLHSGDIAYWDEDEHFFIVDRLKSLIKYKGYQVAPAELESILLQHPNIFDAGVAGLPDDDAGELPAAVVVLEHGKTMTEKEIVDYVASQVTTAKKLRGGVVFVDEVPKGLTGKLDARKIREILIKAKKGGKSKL

Compound | Potency | activity change, negative = inhibition
O=C(CSc1ncn[nH]1)NCc1ccc2c(c1)OCO2 |  | 1.02% (inactive)
O=c1oc2ccccc2cc1-c1cn(-c2ccccc2)c(=S)[nH]1 | 0.849 µM (active) | 
CCCNS(=O)(=O)c1ccc(CCC(=O)NCc2cccnc2)cc1 |  | -1.83% (inactive)
O=C(CSc1oc(-c2ccco2)nc1S(=O)(=O)c1ccc(Cl)cc1)c1ccccc1 |  | 1.52% (inactive)
CCOc1ccc2nc(C(=O)N3CCCC(C)C3)sc2c1 (stereo not drawn) | 1.69 µM (active) | 
O=C(COc1ccccc1)Nc1nonc1NC(=O)COc1ccccc1 | 7.57 µM (active) | 
COc1cccc(CN2CCc3nc(SCC(=O)Nc4ccccc4)[nH]c(=O)c3C2)c1 |  | 2.41% (inactive)
Cc1ccc(SCC(=O)c2cc(C)c(OC(=S)N(C)C)c(C)c2)cc1 | 8.49 µM (active) | 
CCOc1ccc(Nc2nc3c(S(=O)(=O)c4cccc(Cl)c4)nnn3c3ccsc23)cc1 |  | -0.0358% (inactive)
Cc1ccc(-c2cn3c(n2)sc2cc(C(=O)NCCCc4ccccc4)ccc23)cc1 |  | -7.52% (inactive)
COC(=O)c1c(NC(=O)C(=O)N2CCCCC2)sc2c1CC(C)(C)OC2 |  | 0.968% (inactive)
Cc1ccc(CCCOC(=O)C[N+]2(C)CCCC2)cc1 |  | 4.94% (inactive)
COc1ccc(C)cc1NC(=O)c1ccc(-c2ccc(C(C)=O)cc2)o1 |  | -11.1% (inactive)
Cc1ccc(-c2nc3ccccn3c2Nc2c(C)cccc2C)o1 |  | -6.56% (inactive)
O=C(Nc1ccccc1Cl)Nc1cccc2cccnc12 | 12 µM (active) | 
NS(=O)(=O)c1ccc(CCNC(=O)COC(=O)COc2cccc(C(F)(F)F)c2)cc1 |  | 3.88% (inactive)
O=C(CSc1nnc(-c2ccccc2F)o1)Nc1cccc(C(F)(F)F)c1 |  | -12.9% (inactive)
O=C(CN1CCN(C2CCS(=O)(=O)C2)CC1)N1N=C(c2ccc(Cl)cc2)CC1c1ccco1 (stereo not drawn) |  | 0.655% (inactive)
NC(=O)c1cc(-c2cccnc2)nc2ccc(Br)cc12 |  | -5.36% (inactive)
Cc1ccc(SCCC(=O)Nc2cc(C)on2)cc1 |  | -1.52% (inactive)
COc1ccc(C2CC(=O)N(Cc3ccccc3C)c3c2c(C)nn3-c2nc(C)cc(C)n2)c(OC)c1 (stereo not drawn) |  | 6.83% (inactive)
Cc1ccccc1C(=O)Nc1cc(C)c(O)c(-c2nc3ccccc3o2)c1 |  | -14.4% (inactive)
COc1cc(NC(=O)Cn2nc(-c3ccc(C)c(C)c3)ccc2=O)cc(OC)c1 |  | -1.29% (inactive)
COC(=O)C1=C(C)NC(=S)NC1c1ccc(OCC(=O)N2CC(C)OC(C)C2)c(OC)c1 (stereo not drawn) |  | 3.18% (inactive)
Cc1ccc(-c2cnc(C3CC3)o2)cc1S(=O)(=O)Nc1cccc(C)c1C |  | 3.16% (inactive)
O=C(CCc1ccccc1)NCc1ccc2c(c1)CCN2C(=O)c1ccccc1 |  | -14% (inactive)

Compound | Potency | activity change, negative = inhibition
CC(NCCc1ccc(S(N)(=O)=O)cc1)C(=O)NCc1ccccc1 (stereo not drawn) |  | 2% (inactive)
COc1cccc(CNC(=O)CSc2c3c(nc4cc(Cl)ccc24)CCCC3)c1 |  | -4.18% (inactive)
CCC(=O)N1CCc2cc(S(=O)(=O)NC(C(=O)NCCc3ccc(C)cc3)C(C)C)ccc21 (stereo not drawn) |  | -4.06% (inactive)
Cc1c(Cl)cccc1NC(=O)C1CCCN(c2ncnc3onc(C)c23)C1 (stereo not drawn) |  | 10.6% (inactive)
O=C(NC1CCN(S(=O)(=O)c2ccc(F)cc2)CC1)c1ccccc1 |  | 0.126% (inactive)
COc1ccc(Cn2c(=O)n(-c3ccccc3C)c(=O)c3c4c(sc32)CN(C(C)=O)CC4)cc1 |  | 3.07% (inactive)
CCOC(=O)c1ccc(NC(=S)N2CCCC2)cc1 |  | -8.94% (inactive)
O=S(=O)(c1ccc(SCc2ccc(Br)cc2)nc1)N1CCOCC1 |  | 1.23% (inactive)
Nc1nnn(CC(=O)N/N=C/c2ccc(O)cc2)n1 |  | -1.83% (inactive)
Cn1cc(S(=O)(=O)N2CCCCCC2)cc1C(=O)N1CCN(c2ccc(F)cc2)CC1 |  | -14.1% (inactive)
CS(=O)(=O)N(CC(=O)N1CCOCC1)c1ccc2c3c(cccc13)CC2 |  | 3.63% (inactive)
COc1cc(NC(=O)CN2CCN(S(=O)(=O)c3ccc(Br)cc3)CC2)cc(OC)c1 |  | -0.515% (inactive)
CCOc1cccc(-c2nn3c(-c4ccccn4)nnc3s2)c1 |  | -19.6% (inactive)
COc1cccc(CNC(=O)CCc2nc(-c3ccc(C)cc3)no2)c1 |  | 1.48% (inactive)
Nc1ccc(N=Nc2ccccc2Cl)c(N)n1 | 6.01 µM (active) | 
Cc1csc(NC(=O)Nc2ccccc2[N+](=O)[O-])n1 | 4.78 µM (active) | 
COc1ccc(-c2nc(S(=O)(=O)c3ccccc3)c(N3CCCCC3)o2)cc1 |  | -1.77% (inactive)
Cc1ccc(/C=N/NC(=O)C(NC(=O)c2ccccc2)c2n[nH]c(=O)c3ccccc23)cc1 (stereo not drawn) | 19 µM (active) | 
Cc1ccccc1N/N=C/c1ccc(N2CCOCC2)cc1 | 10.7 µM (active) | 
CN(C)CCN=c1cc(-c2ccccc2)oc2ccc(Cl)cc12 | 6.01 µM (active) | 
N#Cc1cccc(NC(=O)C2CCCN(C(=O)c3ccc(Cl)cc3)C2)c1 (stereo not drawn) |  | -1.14% (inactive)
COc1cc(C(=O)OCC(=O)NC23CC4CC(CC(C4)C2)C3)cc(OC)c1OC |  | -0.412% (inactive)
CCOc1ccc(C2C(=O)N(C3CCCCC3)CC(=O)N2CCC2=CCCCC2)cc1OC (stereo not drawn) |  | 0.188% (inactive)
O=C(c1ccc(S(=O)(=O)N2CCOCC2)cc1)N1CCN(c2ccccc2)CC1 |  | 11.8% (inactive)
CC(C)(C)c1ccc(C(=O)N2CCC(c3nc(-c4ccc(S(=O)(=O)N5CCCC5)cc4)no3)CC2)cc1 |  | -17% (inactive)
O=C(c1ccc(F)cc1)n1cc(C(=S)N2CCOCC2)c2ccccc21 |  | -16.4% (inactive)

Compound | Potency | activity change, negative = inhibition
Cc1ccccc1-c1nc(CS(=O)(=O)CC(=O)Nc2cc(Cl)cc(Cl)c2)c(C)o1 |  | -16% (inactive)
CC(OC(=O)/C=C/c1ccccc1)C(=O)NC1CCCCC1C (stereo not drawn) |  | 3.73% (inactive)
COc1cc(Cl)ccc1OCc1cc(C(=O)N(C)CCc2c(C)n[nH]c2C)no1 |  | -16.9% (inactive)
CCc1cc(C(N)=O)c(NC(=O)c2ccc(OC)cc2)s1 | 6.01 µM (active) | 
COc1cccc(NC(=O)CSc2nccn(-c3ccc4c(c3)OCCO4)c2=O)c1 |  | 1.19% (inactive)
COc1ccc(NC(=O)CN2C(=O)CSC2=O)cc1 |  | -17.3% (inactive)
CC1CCCN(c2cc3c(cc2F)c(=O)c(S(=O)(=O)c2cccc(Cl)c2)cn3Cc2ccccc2)C1 (stereo not drawn) |  | 1.02% (inactive)
COc1ccc(OC)c(S(=O)(=O)Nc2c(C)nn(C)c2C)c1 |  | 6.12% (inactive)
CCc1cccc(NC(=O)Cn2nc(CC)n3c(cc4cc(C)ccc43)c2=O)c1 |  | 4.75% (inactive)
Cn1cc(S(=O)(=O)Nc2ccc(Cl)cc2Cl)c(=O)n(C)c1=O |  | -3.16% (inactive)
CCN(CC)c1ccc(C(=O)N/N=C/c2ccc(N3CCOCC3)cc2)cc1 |  | -6.56% (inactive)
COCCn1c(C)cc(C2=NNC(=Nc3ccc(F)cc3)SC2)c1C | 3.38 µM (active) | 
Cc1nc2ccccn2c1C(=O)NN=C1CCN(C)CC1 |  | -1.15% (inactive)
COc1cccc(C(=O)OCC(=O)c2[nH]c(C)c(C(C)=O)c2C)c1 |  | 3.9% (inactive)
Cc1cc(C(=O)CCl)c(C)n1CC1COc2ccccc2O1 (stereo not drawn) |  | -10.4% (inactive)
Cc1onc(-c2ccccc2)c1C(=O)NNC(=S)NC(=O)c1ccc(F)cc1 |  | 1.17% (inactive)
CC(OC(=O)c1ccccc1N1C(=O)C2C3CCC(C3)C2C1=O)C(=O)c1ccccc1 (stereo not drawn) |  | 4.19% (inactive)
CCC(=O)NC(=Nc1nc2ccccc2s1)NC(=O)CC | 3.79 µM (active) | 
COc1ccc(-n2nc(C(=O)NCC(=O)Nc3cccc(C)n3)c3ccccc3c2=O)cc1 |  | 2.32% (inactive)
NC1=NC(c2cc(F)cc(F)c2)n2c(nc3ccccc32)N1 (stereo not drawn) |  | -6.24% (inactive)
CCOc1ccccc1C(=O)NCc1ccc2c(c1)CCN2C(=O)c1ccc(F)cc1 |  | -15% (inactive)
COc1cccc(C(c2c(O)cc(C)n(Cc3ccco3)c2=O)N2CCN(c3ccccc3)CC2)c1 (stereo not drawn) |  | -13.6% (inactive)
CCCCCCn1nnc2sc(-c3ccccc3)cc2c1=O |  | -2.55% (inactive)
CCOc1ccc(NC(=S)N2CCC(NC(=O)c3ccccc3)CC2)cc1 |  | 0.225% (inactive)
O=C(NCc1cccnc1)C(=O)NCC(c1cccnc1)N1CCN(c2ccccc2)CC1 (stereo not drawn) |  | 5.36% (inactive)
CN(C(=O)CSc1nc(C2CC2)nc2ccccc12)c1nc(-c2ccccc2)cs1 |  | 1.2% (inactive)

Compound | Potency | activity change, negative = inhibition
COc1cccc(C(=O)Nc2ccc(-c3cc(C(F)(F)F)nn3-c3ccccc3)cc2)c1 |  | 3.97% (inactive)
COc1ccc(C)cc1N(C)C(=O)c1c(C)oc2ncnc(N3CCOCC3)c12 |  | -3.5% (inactive)
c1cnc(N2CCN(c3ccc4ccccc4n3)CC2)nc1 | 5.36 µM (active) | 
CCc1ccc2oc(-c3ccc(N)cc3)nc2c1 | 0.19 µM (active) | 
Cc1ccc(-c2cn3c(n2)sc2cc(C(=O)NCc4cccs4)ccc23)c(C)c1 |  | 0.0935% (inactive)
CC(C)Cn1c(C2CC(=O)N(c3ccccc3Cl)C2)nc2ccccc21 (stereo not drawn) |  | -2.7% (inactive)
CCN(CC)S(=O)(=O)c1ccc2c(c1)nc(CN(C)C(=O)Nc1ccc(Cl)cc1)n2C |  | -19.2% (inactive)
COc1ccc(CNC(=O)c2cc3cccc(OC)c3oc2=O)cc1 |  | 1.19% (inactive)
COc1cccc(-c2nc(CS(=O)(=O)CC(=O)N3CCN(c4cc(C)ccc4C)CC3)c(C)o2)c1 |  | -13.9% (inactive)
Cc1nn(CC(=O)Nc2ccc3c(c2)OCO3)c(C)c1[N+](=O)[O-] |  | 6.2% (inactive)
COCc1c(C(=O)OCC(=O)Nc2ccc(OC(F)F)cc2)oc2ccccc12 |  | -0.0136% (inactive)
CCOc1cc(C(=O)Nc2nnc3n2CCS3)cc(OCC)c1OCC |  | -0.836% (inactive)
Cc1cccc(Cc2c(C)nc3nc(SCc4ccccc4Cl)nn3c2C)c1 |  | 1.37% (inactive)
Cc1ccc2nc(N3CCN(c4cccc(Cl)c4)CC3)c3nnnn3c2c1 |  | -5.21% (inactive)
N=C1/C(=C/c2cccn2-c2cccc([N+](=O)[O-])c2)C(=O)N=C2SC=CN12 |  | 4.38% (inactive)
COc1ccc(C(=O)Nc2sc(C)c(C)c2CN2CCOCC2)cc1 | 23.9 µM (active) | 
CC(C)c1ccc(Cn2c(COc3ccccc3)nc3ccccc32)cc1 | 19 µM (active) | 
Cc1nc(C(=O)Nc2ccc(Cl)cc2)sc1C1(C)CC(c2ccccc2)=NO1 (stereo not drawn) |  | -0.924% (inactive)
Cc1ccc(NC(=O)COc2ccc(/C=C3/NC(=O)NC3=O)cc2)cc1 |  | -5.63% (inactive)
CCOC(=O)c1c(C)nc2c(c1C)c(=O)oc1ccccc12 | 16.9 µM (active) | 
CSCCC(NC(=O)c1ccco1)C(=O)Nc1cc(C)ccn1 (stereo not drawn) | 15.1 µM (active) | 
O=C(NCCOc1ccccc1)c1ccccc1 | 4.78 µM (active) | 
Cc1ccc(CSc2nc3ccsc3c(=O)n2CCC(C)C)cc1 |  | 1.43% (inactive)
N#C/C(=C\c1ccccc1F)c1nc2ccccc2c(=O)[nH]1 |  | 7.06% (inactive)
CCCc1cc(-c2nc(-c3ccc(C)cc3)cs2)ccn1 | 23.9 µM (active) | 
